Values joined by “and” are separate entries in the source; they are usually repeats but may differ in a detail not shown here. Equal values may be shown once. Where a structure was tested more than once in an assay, its records may differ in their call. Active and inactive are the calls of the source. Rule for the calls: active = hit-call score of the fitted dose curve at least 0.9, where 1 is the maximum; inactive = score below 0.9.
What follows are compounds tested on Collagen III, COL3A1 (gene 1281) (assay: BSK_hDFCGF_CollagenIII: BioMAP Diversity Plus: hDFCGF Assay for Collagen III Biomarker Activity (AID 2283056)). Details: primary human foreskin fibroblasts; actives raise or lower the signal.
Method: BSK_hDFCGF is a cell-based, multiplexed-readout assay that uses foreskin fibroblast, a human skin primary cell, with measurements taken at 24 hours after chemical dosing in a 96-well plate.BSK_hDFCGF_CollagenIII is an assay component measured in the BSK_hDFCGF assay. It measures Collagen antibody related to regulation of gene expression using ELISA technology.Data from the assay component BSK_hDFCGF_CollagenIII was analyzed into 1 assay endpoint. This assay endpoint, BSK_hDFCGF_CollagenIII, was analyzed with bidirectional fitting relative to DMSO as the negative control and baseline of activity. Using a type of binding reporter, gain or loss-of-signal activity can be used to understand changes in the signaling as they relate to the gene COL3A1. Furthermore, this assay endpoint can be referred to as a primary readout, because this assay has produced multiple assay endpoints where this one serves a signaling function. To generalize the intended target to other relatable targets, this assay endpoint is annotated to the cell adhesion molecules intended target family, where the subfamily is collagen.
The levels of cell surface (or secreted, indicated by the prefix "s") biomarker endpoints were measured by ELISA. Overt cytotoxicity to cells in confluent adherent cultures (all systems other than the BT system) was assessed by measuring total protein levels using sulforhodamine B (SRB) staining in parallel cultures at the time of biomarker measurements, indicated as SRB endpoints. For proliferation assays for adherent cell types, individual cell types are cultured at sub-confluence and relative cell numbers quantified by SRB staining at time points optimized for each system (48 h: 3C and CASM3C systems; 72 h: BT and HDF3CGF systems; 96 h: SAg system). SRB was performed by staining cells with 0.1% SRB after fixation with 10% TCA and reading wells at 560 nm.Viability and proliferation of PBMC (T cells) was quantified by Alamar Blue reduction for the SAg and BT systems. For PBMC viability (referred to as PBMC Cytotoxicity within the assay endpoint names), cells were plated (75,000/well in a 96-well plate) and then chemical samples added for 1 h before addition of activators, SEB and TSST-1 (20 ng/mL final concentration each). Cells were incubated for 90 h. Then, Alamar Blue (20 uL/well) (Invitrogen, Cat DAL1100) was added for 6 h, and the plates were read with a fluorescence microplate reader at 546/580 nm (excitation/emission). For PBMC proliferation, cells were plated and activated as above but incubated for only 16 h prior to addition of Alamar Blue. Plates were read after 6 h.
In the case of `CNS(=O)(=O)C(F)(F)C(F)(F)C(F)(F)C(F)(F)C(F)(F)C(F)(F)C(F)(F)C(F)(F)F`, the outcome is reported as “inactive”.
`C=CC(=O)OCC(F)(F)C(F)(F)C(F)(F)C(F)(F)C(F)(F)C(F)(F)C(F)(F)C(F)F` was tested, and the outcome was “inactive”.
In the case of `O=S(=O)(O)CCC(F)(F)C(F)(F)C(F)(F)C(F)(F)F`, the AC50 is reported as 2.04 µM (active) and the outcome is reported as “inactive”.
In the case of `OCCCCC(F)(F)C(F)(F)C(F)(F)C(F)(F)F`, the outcome is reported as “inactive”.
`NC(O)(C(F)(F)F)C(F)(F)F` was tested, and the outcome was “inactive”.
For `O=C(O)C(F)(F)C(F)(F)C(F)(F)C(F)(F)C(F)(F)C(F)(F)C(F)F`, the AC50 was 30 µM (active) and the outcome was “inactive”.
`Brc1nc2ccccc2s1` was tested, and the outcome was “inactive”.
With `Cc1cc(C)c(O)c(C(C)(C)C)c1` the AC50 was 20 µM (active).
`O=S(=O)(O)CCC(F)(F)C(F)(F)C(F)(F)C(F)(F)C(F)(F)C(F)(F)C(F)(F)C(F)(F)F` was tested, and the outcome was “inactive”.
`CC1=CC2C3C=CC(C3)C2C1C` (stereo not given) was tested, and the outcome was “inactive”.
With `CCN(CCO)S(=O)(=O)C(F)(F)C(F)(F)C(F)(F)C(F)(F)C(F)(F)C(F)(F)C(F)(F)C(F)(F)F` the outcome was “inactive” and the AC50 was 8.31 µM (active).
`CC(C)CCCC(C)CCO` (stereo not given) was tested, and the outcome was “inactive”.
In the case of `O=S(=O)(Cl)C(F)(F)C(F)(F)C(F)(F)C(F)(F)C(F)(F)C(F)(F)C(F)(F)C(F)(F)F`, the outcome is reported as “inactive”.
For `O=C(Cl)C(F)(F)C(F)(F)C(F)(F)C(F)(F)C(F)(F)C(F)(F)C(F)(F)F`, the outcome was “inactive”.
With `CCN(CC)c1ccc(C=O)cc1` the outcome was “inactive”.
With `C=C(C)C(=O)OCC(F)(F)C(F)(F)C(F)(F)C(F)F` the outcome was “inactive”.
With `O=C1c2c(O)ccc(Nc3ccc(CCO)cc3)c2C(=O)c2c([N+](=O)[O-])ccc(O)c21` the AC50 was 20 µM (active).
In the case of `FC(F)(F)C(F)(F)C(F)(F)C(F)(F)C(F)(F)C(F)(F)CC[Si](Cl)(Cl)Cl`, the outcome is reported as “inactive”.
With `OCCCC(F)(F)C(F)(F)C(F)(F)C(F)(F)C(F)(F)C(F)(F)C(F)(F)C(F)(F)F` the AC50 was 10.7 µM (active) and 9.75 µM (active).
`NS(=O)(=O)C(F)(F)C(F)(F)C(F)(F)C(F)(F)C(F)(F)C(F)(F)F` was tested, and the outcome was “inactive”.
In the case of `O=S(=O)(OCC(F)(F)F)C(F)(F)C(F)(F)C(F)(F)C(F)(F)F`, the outcome is reported as “inactive”.
For `NC(=O)C(F)(F)C(F)(F)C(F)(F)C(F)(F)C(F)(F)C(F)(F)C(F)(F)F`, the outcome was “inactive”.
For `Cc1cnccn1`, the outcome was “inactive”.
In the case of `CC(C)(C)c1cc(CCC(=O)NCCCCCCNC(=O)CCc2cc(C(C)(C)C)c(O)c(C(C)(C)C)c2)cc(C(C)(C)C)c1O`, the outcome is reported as “inactive”.
For `FC(F)(F)C(F)(F)C(F)(F)C(F)(F)C(F)(F)C(F)(F)C(F)(F)CCI`, the outcome was “inactive” and the AC50 was 2.26 µM (active).
With `CCN(CC)c1ccc(N=Nc2ccccc2)cc1` the AC50 was 3.65 µM (active).
For `CN(C(=O)C(F)(F)C(F)(F)C(F)(F)F)[Si](C)(C)C`, the outcome was “inactive”.
`COC(F)(C(F)F)C(F)(F)F` (stereo not given) was tested, and the outcome was “inactive”.
For `O=C(F)C1(F)C(F)(F)C(F)(F)C(F)(F)C(F)(F)C1(F)F`, the outcome was “inactive”.
With `OCC(O)CC(F)(F)C(F)(F)C(F)(F)C(F)(F)C(F)(F)C(F)(F)C(F)(F)C(F)(F)F` (stereo not given) the outcome was “inactive”.
`C=CC(=O)OCCC(F)(F)C(F)(F)C(F)(F)C(F)(F)F` was tested, and the AC50 was 21.9 µM (active) and the outcome was “inactive”.
With `NC(=O)C(F)(F)C(F)(F)C(F)(F)C(F)F` the outcome was “inactive”.
In the case of `C[C@]12CC[C@H]3C(=CCc4cc(O)ccc43)[C@@H]1CCC2=O`, the outcome is reported as “inactive”.
For `O=C(O)C(F)(F)C(F)(F)C(F)(F)C(=O)O`, the outcome was “inactive”.
With `O=C=NCc1cccc(CN=C=O)c1` the outcome was “inactive”.

Reference: PubChem BioAssay (EPA / NIEHS)
